VACV mCherry inh: inhibitors of vaccinia virus infection (mCherry reporter signal); actives 0.63% (n = 310,000); Vaccinia virus mCherry reporter infection, fluorescence; Potency, µM (titrated, usually from 36.5 µM), for the others: at the top dose activity change, negative = inhibition, hits mostly inhibitors; AID 720579; calls by dose curve; tested in A549 cells; further: potency means the concentration at half of the fitted maximal effect; nearly all actives have a fitted effect of over 35% in size
FMDV inh: blocks foot and mouth disease virus; FMDV antiviral cell-based qHTS; Potency, µM (highest dose often 57.9 µM), for inactives: at the top dose activity change, negative = inhibition, hits mostly inhibitors; actives 1.2% (n = 410,000); calls by dose curve; tested in HEK293T cells; further: read-out not given here; potency means the concentration at half of the fitted maximal effect; nearly all actives have a fitted effect of over 45% in size
Vaccinia Venus: inhibitors of vaccinia virus (Venus reporter); Vaccinia virus Venus reporter expression, fluorescence; actives 0.46% (n = 330,000); Potency, µM (titrated, usually from 36.5 µM), inactives show at the highest dose activity change, negative = inhibition, most hits filed as inhibitors; calls by dose curve; tested in A549 cells; further: potency means the concentration at half of the fitted maximal effect; nearly all actives have a fitted effect of over 30% in size
HCMV antiviral: inhibitors of human cytomegalovirus | HFF cells, HCMV-luciferase reporter, 72 h; hits give low values | activity change, negative = inhibition, % at 57.5 µM | actives 4.5% (n = 410,000); in the data active means activity change below about -60%; inconclusive means no clear call, values can overlap the other calls; inactive means above about -39%
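Two compound doses tested in HFFs infected with HCMV-luciferase, MOI 1 PFU/cell, 72 h at 37C. Lysate luminescence read with OneGlo; data normalized against buffer-only and 10uM Salinomycin inhibitor controls.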
HCV inhibitor: blocks hepatitis C virus | AID 651820 | Potency, µM (highest dose often 41.8 µM), inactives show at the highest dose activity change, negative = inhibition, most hits filed as inhibitors | Huh7.5.1 HCVcc-Cre infection, luciferase reporter, 44 h | actives 3.4% (n = 340,000); active means well fitted inhibition curve with a large enough effect; inconclusive means small, poorly fitted or top-dose-only effect, or another doubt; inactive means no such curve, though single readings can be large or run the other way; further: potency means the concentration at half of the fitted maximal effect
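Antiviral activity was scored by luciferase reporter output from cells infected with HCVcc-Cre (~0.5 moi) in presence of compound, 44 h infection period, cells seeded 1,000/well 4 h prior.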
Active calls of the source: *; i = inactive; ? = inconclusive; nt = no result given; [ ] = dose if it differs, or a comment. In the library only some 7.3% were active in any assay of this set; here they are far more common. On the % scale 0 is the no-effect control and ±100 the full control effect.

SMILES	VACV mCherry inh	FMDV inh	Vaccinia Venus	HCMV antiviral	HCV inhibitor
Cc1ccc(-c2nnc(Nc3cccc(C(F)(F)F)c3)c3ccccc23)cc1S(=O)(=O)N1CCOCC1	-22%	-17%	-21%	?	nt
COc1ccc(-c2cc(=O)oc3cc(O)ccc23)cc1	-8%	-15%	-19%	-96*	-2%
Cc1cccc(N2CCN(C(=O)CCCSc3nc4ccccc4[nH]3)CC2)c1C	-17%	35µM*	-22%	?	nt
Cc1ccc2c(c1)N(C(=O)CCC(=O)N1CCN(c3cccc(C)c3C)CC1)CCO2	?	14µM*	?	?	10µM*
CCN(CC(=O)Nc1cccc(S(=O)(=O)N(C)c2ccccc2)c1)Cc1cccs1	?	-29%	-20%	?	35µM*
Cc1cccc(C#CC2=CC(=O)CC(C)(C)C2)c1	-19%	17%	-22%	-100*	nt
CCn1cc(C(=O)OCC(=O)Nc2cc(OC)cc(OC)c2)c(=O)c2ccc(C)nc21	6%	-13%	-1%	-37	nt
Cc1cccc(C)c1NC(=O)CNC(=O)C12CC3CC(CC(O)(C3)C1)C2	-21%	-12%	-8%	-73*	30%
COc1ccc(-n2nnc3c(SC(C(C)=O)C(=O)N(C)C)ncnc32)cc1 (configuration not stated)	nt	32µM*	nt	-15	7%
COc1ccc(N2CC(O)=C(c3nc(-c4ccc(Br)cc4)cs3)C2=N)cc1	-15%	5%	-14%	-67*	11%
COc1cccc(CCNC(=O)c2cc(COc3c(F)cccc3F)on2)c1	nt	-12%	nt	-13	?
CCOC(=O)c1ccc(NC(=O)COc2ccccc2CNCCc2ccccc2)cc1	nt	-26%	nt	-65*	?
COc1ccc(COn2nnc3ccc(S(=O)(=O)N4CCOCC4)cc32)cc1F	?	-10%	?	-27	10µM*
Cc1c(O)ccc2c(-c3ccccc3)cc(=O)oc12	nt	-26%	nt	-71*	-9%
Cc1cc(C)cc(Cn2ncc(Cl)c(Cl)c2=O)c1	-14%	28µM*	-2%	-84*	?
Cc1cccc(C)c1NC(=O)C1(C)CSCC(=O)N1Cc1cccc(C(F)(F)F)c1 (configuration not stated)	-16%	-10%	-10%	-1	nt
c1ccc(-c2nnc(SCc3nc4ccccc4[nH]3)n2Cc2ccco2)cc1	nt	-7%	nt	-68*	-8%
O=C(N/N=C/C=C\c1ccccc1[N+](=O)[O-])c1ccco1	nt	7%	nt	-4	4%
CCCCCCN1C[C@H](n2cc(-c3ccc(F)cc3)nn2)[C@@H](O)C[C@@H]1c1ccc(OC)cc1	-9%	-8%	-13%	-8	nt
CCCc1ccc(S(=O)(=O)N2CCC(Oc3ccc(-n4cnnn4)cc3)CC2)cc1	-18%	-18%	-19%	-37	nt
Cc1ccc(-c2c[n+](Cc3ccc(Cl)cc3)c3n2CCC3)cc1	i	0%	-14%	-79*	-12%
COc1ccc(-c2c(C)nn3c(C(F)(F)F)cc(C)nc23)cc1	-6%	0%	-30%	-16	nt
CCc1cccc(NC(=O)C2CCCN(S(=O)(=O)c3cccnc3)C2)c1 (configuration not stated)	nt	-15%	nt	-28	-20%
Cc1ccccc1-c1ccc(CN2CCc3nnc(CNC(=O)c4ccccn4)n3CC2)cc1	-18%	-18%	-11%	nt	nt
COc1ccc(C(=O)Nc2ccc(Nc3ccccc3)cc2)cc1[N+](=O)[O-]	nt	35µM*	nt	-18	11µM*
SMILES	VACV mCherry inh	FMDV inh	Vaccinia Venus	HCMV antiviral	HCV inhibitor
Cc1c(-c2ccccc2)cnc2c(C)cccc12	nt	-2%	nt	9	11µM*
CCCc1ccc(S(=O)(=O)N2CCC(c3nnc(-c4cccc(C)c4)o3)CC2)cc1	-15%	5%	-19%	-78*	nt
Cc1ccc(S(=O)(=O)N2CCOCC2)cc1C(=O)Nc1ccncc1	nt	-9%	nt	11	6%
COc1ccc(C(=O)C2CCN(C(=O)c3ccc(OC)cc3)CC2)cc1	-23%	-2%	?	?	7.9µM*
CCOC(=O)c1ccc2c(c1)N(CC(=O)Nc1ccc(C)cc1C)C(=O)c1ccccc1S2	-6%	-10%	4%	7	nt
Nc1c(Cl)cc(-c2cn(CCC(=O)O)c(=O)cn2)cc1Cl	nt	nt	nt	22	nt
CCc1cc(C(=O)N/N=C/c2ccc(O)cc2O)c2ccccc2n1	1.1µM*	6%	-23%	29	?
O=c1cc(N2CCCCC2)c(-c2ccccc2)nn1Cc1ccccc1Cl	nt	40µM*	?	-18	?
O=C1CN(S(=O)(=O)Cc2ccccc2)C[C@H]2[C@H](c3ccc(Br)cc3)[C@H](CO)N12	nt	nt	nt	-1	nt
CCCCNc1c(-c2ccc(-c3cccc(Cl)c3)cc2)nc2ccccn12	?	-20%	-28%	111	?
CCOc1cc(/C=C\[N+](=O)[O-])ccc1OCC(=O)Nc1ccccc1C	-13%	25µM*	?	nt	11µM*
COc1ccc(Cl)c2sc(N(Cc3cccnc3)C(C)=O)nc12	i	-8%	-13%	-24	13µM*
O=C(NCc1ccc2[nH]c3c(c2c1)CCCC3)c1ccc(S(=O)(=O)N2CCCC2)cc1	-6%	0%	7%	-79*	?
O=C(Nc1ccc2c(c1)C(=O)NC2=O)c1ccccc1Cl	-18%	9%	2%	21	14%
N#CC(C#N)=NNc1ccc(OC(F)(F)F)cc1	-8%[60.7 µM]	?	-4%[60.7 µM]	nt	nt
CCCCCCCCCn1ccc(=N)cc1	-17%	20µM*	?	-95*	0.04µM*
Nc1nc2ncc(=O)[nH]c2c(=O)[nH]1	i	1%	0%	nt	nt
Oc1cccc2ccc[n+](CC(O)CBr)c12 (configuration not stated)	16%	nt	-4%	nt	nt
CN(C)/C=N/c1ncc(C(=O)c2ccc(-c3ccccc3)cc2)s1	-25%	-30%	-28%	?	11µM*
CCC(=O)N1CCc2cc(S(=O)(=O)NCCC(=O)Nc3cc(C)ccc3OC)ccc21	-11%	-5%	-12%	3	nt
Cc1nn(-c2nc3ccccc3[nH]2)c(N)c1-c1ccc(Cl)cc1	?	-3%	?	-68*	-18%

Screens from PubChem.
